Experimental data: PubChem BioAssay
The source made the active and inactive calls. Unless noted, the rule behind the calls is not given here.

What was measured:
[1] = compound effects on lung adenocarcinoma cell viability – A549, calcein-AM fluorescence, 48 h, basal, profiling panel (AID 1162); settings: higher = more signal; note: test concentration not given here
[2] = compound effects on differentiated 3T3-L1 adipocyte viability – cell-based, 3T3-L1 adipocytes, calcein-AM fluorescence, 48 h, basal, profiling panel (AID 1163); settings: 3T3-L1 adipocytes viability, higher = more signal; note: test concentration not given here
[3] = compound effects on hepatocellular carcinoma cell viability – HepG2, calcein-AM fluorescence, 48 h, basal, profiling panel (AID 1164); settings: higher = more signal; note: test concentration not given here
[4] = compound effects on multiple myeloma cell viability – MM1S, calcein-AM fluorescence, 48 h, basal, profiling panel (AID 1165); settings: higher = more signal;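 note: viability of MM1S multiple myeloma cells under basal unstimulated conditions; test concentration not given here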
[5] = calcein-AM signal in unstimulated myeloma cells – cell-based, calcein-AM fluorescence, 48 h, PK04 Diversity Set, profiling panel (AID 1166); settings: RPMI8226 myeloma viability, higher = more signal;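 note: cells grown under basal conditions without added stimulus; test concentration not given here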
[6] = JC-1 mitochondrial signal, unstimulated HepG2 cells – cell-based, JC-1 fluorescence, 24 h, 100 nL compound, profiling panel (AID 1167); settings: HepG2 mitochondrial potential, higher = more signal; note: test concentration not given here
[7] = JC-1 mitochondrial signal, unstimulated adipocytes – cell-based, JC-1 fluorescence, 3T3-L1 adipocytes, 24 h, 100 nL compound, profiling panel (AID 1168); settings: JC-1 mitochondrial fluorescence, higher = more signal, called active from +8 up or from −8 down; note: test concentration not given here
[8] = JC-1 mitochondrial signal, unstimulated myeloma cells – cell-based, JC-1 fluorescence, RPMI8226, 24 h, 100 nL compound, profiling panel (AID 1169); settings: JC-1 mitochondrial potential fluorescence, higher = more signal; note: test concentration not given here
[9] = JC-1 mitochondrial signal, unstimulated MM1S myeloma – cell-based, JC-1 fluorescence, 24 h, 100 nL compound, profiling panel (AID 1170); settings: MM1S mitochondrial potential, higher = more signal; note: test concentration not given here
[10] = resazurin metabolic signal in A549 cells – cell-based, resazurin fluorescence, 24 h, PK04 Diversity Set, profiling panel (AID 1171); settings: A549 viability, higher = more signal, called active from +8 up or from −8 down; note: test concentration not given here
[11] = resazurin metabolic signal in HepG2 cells – cell-based, resazurin fluorescence, 24 h, PK04 Diversity Set, profiling panel (AID 1172); settings: HepG2 viability, higher = more signal; note: test concentration not given here
[12] = budding yeast growth changes without added modifier – OD600, strain BY4716, 24 h, basal condition, primary screen (AID 1173); settings: S. cerevisiae BY4716 growth, OD600, 24 h; higher = more signal, called active from +8 up or from −8 down
[13] = viability profiling in MM1S myeloma cells – cell-based, resazurin fluorescence, basal, 24 h, PK04 Diversity Set, profiling panel (AID 1174); settings: higher = more signal, called active from +8 up or from −8 down; note: test concentration not given here
[14] = target: Dihydroorotate dehydrogenase (quinone), mitochondrial (Plasmodium falciparum (isolate 3D7)) (UniProt Q08210); experiment: inhibition of P. falciparum DHODH – biochemical, C-terminal His tag, absorbance 600 nm, primary screen (AID 1175); settings: PfDHODH enzyme, DCIP absorbance 600 nm; higher = more signal, called active from +8 up or from −8 down;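 note: recombinant parasite enzyme with a five histidine tag at its C terminus; test concentration not given here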
Chain of Dihydroorotate dehydrogenase (quinone), mitochondrial (Plasmodium falciparum (isolate 3D7)) (Q08210 whole entry, looked up): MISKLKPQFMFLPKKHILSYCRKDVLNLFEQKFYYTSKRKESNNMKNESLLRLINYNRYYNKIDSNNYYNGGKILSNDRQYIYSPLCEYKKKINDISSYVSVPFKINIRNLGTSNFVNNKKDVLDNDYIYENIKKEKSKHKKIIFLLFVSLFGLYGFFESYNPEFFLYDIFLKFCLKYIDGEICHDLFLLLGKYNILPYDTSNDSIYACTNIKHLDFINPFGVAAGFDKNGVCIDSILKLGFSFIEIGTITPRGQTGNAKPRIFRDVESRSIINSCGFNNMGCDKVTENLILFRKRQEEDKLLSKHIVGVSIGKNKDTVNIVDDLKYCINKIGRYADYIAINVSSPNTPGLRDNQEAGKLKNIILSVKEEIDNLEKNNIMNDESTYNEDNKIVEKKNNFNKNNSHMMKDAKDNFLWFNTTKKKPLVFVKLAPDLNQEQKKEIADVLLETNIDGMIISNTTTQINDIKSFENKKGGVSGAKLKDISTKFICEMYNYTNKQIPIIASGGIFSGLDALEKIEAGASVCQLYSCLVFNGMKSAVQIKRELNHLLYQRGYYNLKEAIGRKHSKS

[15] = inhibition of PAO1 biofilm formation – strain PAO1, LB-PBS medium, absorbance 600 nm, primary screen (AID 1176); note: test concentration not given here; settings: P. aeruginosa PAO1 growth/biofilm, A600, 12 h; higher = more signal
[16] = growth modulation of vineyard yeast isolate – strain RM11-1a, OD600, basal, 24 h, primary screen (AID 1177);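 note: cultures grown under basal conditions with no added stressor; test concentration not given here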; settings: S. cerevisiae RM11-1a growth, OD600, 24 h; higher = more signal, called active from +8 up or from −8 down
[17] = growth of efflux-deficient E. coli DRC39 – strain DRC39, OD650, 24 h, E. coli filamentation inducers, primary screen (AID 1178);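 note: growth measured as culture turbidity by optical density at 650 nm; test concentration not given here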; settings: E. coli DRC39 acrAB, higher = more signal, called active from +8 up or from −8 down
[18] = growth of efflux-deficient E. coli DRC39 – strain DRC39, OD650, 48 h, E. coli filamentation inducers, primary screen (AID 1179);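 note: screen aims at cell division blockers that make cells filament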; settings: E. coli DRC39 delta-acrAB growth, higher = more signal, called active from +8 up or from −8 down
[19] = viability profiling in RPMI8226 myeloma cells – cell-based, resazurin fluorescence, basal, 24 h, PK04 Diversity Set, profiling panel (AID 1180); settings: higher = more signal;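 note: RPMI8826 multiple myeloma cell line at 5000 cells per well; test concentration not given here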
[20] = target: E3 ubiquitin-protein ligase XIAP (Homo sapiens) (UniProt P98170); experiment: small molecules binding XIAP protein – biophysical, small-molecule microarray, fluorescence 635 nm, primary screen (AID 1181); settings: higher = more signal;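 note: score merges 667 nm emission and signal to noise over triplicate slides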
Chain of E3 ubiquitin-protein ligase XIAP (Homo sapiens) (P98170 whole entry, looked up): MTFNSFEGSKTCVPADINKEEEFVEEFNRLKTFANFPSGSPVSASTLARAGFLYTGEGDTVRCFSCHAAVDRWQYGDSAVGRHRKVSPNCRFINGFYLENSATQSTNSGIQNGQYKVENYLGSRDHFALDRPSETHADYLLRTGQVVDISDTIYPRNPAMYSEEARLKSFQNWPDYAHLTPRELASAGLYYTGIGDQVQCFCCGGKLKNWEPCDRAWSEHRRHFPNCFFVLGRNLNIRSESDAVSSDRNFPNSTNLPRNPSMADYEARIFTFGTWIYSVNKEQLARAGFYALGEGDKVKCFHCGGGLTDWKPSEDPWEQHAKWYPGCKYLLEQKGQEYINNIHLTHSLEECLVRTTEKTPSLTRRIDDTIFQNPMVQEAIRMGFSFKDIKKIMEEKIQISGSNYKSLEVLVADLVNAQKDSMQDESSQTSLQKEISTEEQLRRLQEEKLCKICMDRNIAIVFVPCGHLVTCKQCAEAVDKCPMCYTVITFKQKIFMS

SMILES | z-score [1] | z-score [2] | z-score [3] | z-score [4] | z-score [5] | z-score [6] | z-score [7] | z-score [8] | z-score [9] | z-score [10] | z-score [11] | z-score [12] | z-score [13] | composite z-score [14] | z-score [15] | z-score [16] | z-score [17] | z-score [18] | z-score [19] | composite z-score [20]
COC(=O)[C@@]1(Cc2ccc(OC)cc2)[C@H]2c3cc(C(=O)N(C)C)n(CCO)c3C[C@H]2CN1C(=O)c1ccccc1 | -1.58 | 0.611 | -0.516 | -1.25 | -0.755 | -0.133 | -1.36 (inactive) | -0.577 | -0.327 | -0.0699 (inactive) | -0.822 | 0.474 (inactive) | -1.23 (inactive) | -0.462 (inactive) | 0.33 (inactive) | -0.562 (inactive) | -0.748 (inactive) | -0.173 (inactive) | -0.915 | 0.0223
COC(=O)[C@@]1(Cc2ccccc2)[C@H]2c3cc(C(=O)N(C)C)n(CCN4CNCC4=O)c3C[C@H]2CN1C(=O)c1ccccc1 | 0.134 | -0.391 | 0.0701 | 0.0517 | -0.002 | 0.196 | -0.179 (inactive) | -0.874 | 1.46 | 0.293 (inactive) | 0.0001 | 1.13 (inactive) | -0.473 (inactive) | 0.0849 (inactive) | -0.0703 (inactive) | 0.0591 (inactive) | -0.459 (inactive) | -0.217 (inactive) | 0.432 | 0.404
C=C(C)[C@@H]1CC=C(C(O)C2C=CC3C(=O)N(c4ccccc4)C(=O)C3N2Nc2ccccc2F)CC1 (stereo not given in full) | -0.644 | -0.466 | 0.27 | -2.18 | 0.123 | -1.05 | -1.74 (inactive) | -0.872 | -0.043 | -0.35 (inactive) | -0.91 | 0.966 (inactive) | -0.773 (inactive) | 1.63 (inactive) | 1.51 (inactive) | 2.01 (inactive) | -0.96 (inactive) | -0.829 (inactive) | -1.09 | 0.0806
C=CC[C@]1(C(=O)O)COC(c2ccc(OCCCO)cc2)=N1 | 0.083 | -0.206 | -0.148 | -0.0046 | -0.571 | 0.0919 | 0.224 (inactive) | -0.0187 | -0.116 | -0.408 (inactive) | 0.264 | 0.32 (inactive) | 0.546 (inactive) | 0.146 (inactive) | 0.37 (inactive) | -0.643 (inactive) | -0.353 (inactive) | -0.201 (inactive) | -0.1 | 0.1
COCCOC(=O)N1C(=O)[C@@]2(c3cc(C#CCNC(N)=O)ccc31)[C@H](C(=O)N1CCc3cc(OC)c(OC)cc3C1)[C@H]1C(=O)O[C@H](c3ccccc3)[C@H](c3ccccc3)N1[C@@H]2c1ccccc1OCCO | 0.573 | 0.376 | 0.479 | 0.576 | -0.529 | -1.2 | 1.72 (inactive) | -0.502 | -0.98 | -0.286 (inactive) | 0.0874 | 1.11 (inactive) | 0.256 (inactive) | -1.68 (inactive) | 1.54 (inactive) | 0.816 (inactive) | 1.27 (inactive) | 1.29 (inactive) | 0.274 | 0.0578
COc1ccc(-c2cc3c(c(CCc4ccccc4)n2)[Si](C(C)C)(C(C)C)OC3)cn1 | 0.342 | -0.171 | -0.999 | -1.68 | -2.05 | -0.911 | -0.315 (inactive) | -0.738 | -0.24 | 2.35 (inactive) | 1.09 | 0.0476 (inactive) | 0.42 (inactive) | -0.319 (inactive) | -1.29 (inactive) | 0.817 (inactive) | 0.152 (inactive) | 0.469 (inactive) | 1.18 | 0.136
OCC1CC(c2ccccc2)=NO1 (stereo not given) | 0.71 | 0.311 | -0.0218 | 0.554 | -0.676 | 0.883 | -0.765 (inactive) | 0.527 | -0.201 | 0.281 (inactive) | -0.107 | -1.09 (inactive) | -0.85 (inactive) | -0.17 (inactive) | -0.201 (inactive) | 0.309 (inactive) | -0.075 (inactive) | 0.194 (inactive) | 0.886 | -0.158
CCCCCCc1nc(C2CC2)cc2c1[Si](C(C)C)(C(C)C)OC2 | -0.315 | 0.865 | -0.131 | -2.26 | -1.92 | -1.01 | -0.0319 (inactive) | -0.651 | -0.00829 | -0.366 (inactive) | -0.621 | 0.436 (inactive) | 0.0766 (inactive) | -2.54 (inactive) | -0.227 (inactive) | -0.431 (inactive) | -0.423 (inactive) | -0.606 (inactive) | -0.584 | -0.206
COc1ccc([Si](C)(C)[C@@H]2[C@@H](CC(=O)N(CCO)Cc3ccccc3)O[C@]3(C(=O)N(Cc4cccc(N5CCOC5=O)c4)c4ccccc43)[C@H]2C)cc1 | -1.23 | 0.836 | -1.64 | -2.66 | -3.51 | -0.0766 | 0.0933 (inactive) | -1.07 | -0.991 | -2.25 (inactive) | -1.89 | 0.0608 (inactive) | -3.23 (inactive) | 0.0205 (inactive) | 1.76 (inactive) | 2.67 (inactive) | 0.577 (inactive) | -0.463 (inactive) | -2.42 | -0.02
